Active and inactive are the calls of the source. How the source made its calls: active means hit-call score of the fitted dose curve at least 0.9, where 1 is the maximum; inactive means score below 0.9.
target: CCAAT/enhancer-binding protein beta (Homo sapiens) (UniProt P17676); assay: ATG_C_EBP_CIS: Attagene CIS-FACTORIAL HepG2 Assay for human CCAAT/Enhancer Binding Protein (C/EBP) beta (AID 2282927); conditions: HepG2 Attagene cis-factorial transcription factor reporter; actives raise or lower the signal
Sequence (P17676 whole entry, looked up): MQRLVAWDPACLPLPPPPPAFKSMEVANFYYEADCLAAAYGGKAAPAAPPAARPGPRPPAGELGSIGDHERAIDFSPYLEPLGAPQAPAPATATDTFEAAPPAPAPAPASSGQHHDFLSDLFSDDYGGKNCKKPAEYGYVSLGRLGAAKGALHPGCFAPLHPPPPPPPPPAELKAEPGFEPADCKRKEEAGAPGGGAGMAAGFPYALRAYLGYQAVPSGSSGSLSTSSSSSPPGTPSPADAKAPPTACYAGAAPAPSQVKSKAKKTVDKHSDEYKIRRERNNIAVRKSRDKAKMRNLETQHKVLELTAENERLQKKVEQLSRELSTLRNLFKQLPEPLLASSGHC
Protocol: ATG_CIS is a cell-based, multiplexed-readout assay that uses HepG2, a human liver cell line, with measurements taken at 24 hours after chemical dosing in a 24-well plate.ATG_C_EBP_CIS is one of 52 assay component(s) measured or calculated from the ATG_CIS assay. It is designed to make measurements of mRNA induction, a form of inducible reporter, as detected with fluorescence intensity signals by Reverse transcription polymerase chain reaction (RT-PCR) and Capillary electrophoresis technology.Data from the assay component ATG_C_EBP_CIS was analyzed into 1 assay endpoint. This assay endpoint, ATG_C_EBP_CIS, was analyzed with bidirectional fitting relative to DMSO as the negative control and baseline of activity. Using a type of inducible reporter, measures of mRNA for gain or loss-of-signal activity can be used to understand the reporter gene at the transcription factor-level as they relate to the gene CEBPB. Furthermore, this assay endpoint can be referred to as a primary readout, because this assay has produced multiple assay endpoints where this one serves a reporter gene function. To generalize the intended target to other relatable targets, this assay endpoint is annotated to the dna binding intended target family, where the subfamily is basic leucine zipper.
Human liver HepG2 cells are transiently transfected with multiple reporter transcription units (MRTUs) in 6-well plates using FuGene 6 reagent (Roche; 3 ml FuGene/1 mg DNA). The MRTU constructs are regulated by a cis-regulating element (promoter). […] A major difference between the CIS and TRANS system is that in CIS activities of endogenous TFs are measured, whereas the TRANS assay evaluates changes in activities of exogenous, chimeric NR-Gal4 proteins. […] At the end of 24 hour incubation, total RNA was isolated using TriZol reagent (Invitrogen). The isolated RNA is then reverse-transcribed using oligo(dT) primer and Mo-MLV reverse transcriptase (Invitrogen) with DNAse I (Ambion) treatment for 30 min. The one-tenth of the produced cDNA was amplified by PCR using Taq DNA polymerase (Invitrogen) and two reporter sequence-specific primers. The PCR products were fluorescently labeled by primer extension with 6-arboxyfluorescein (6-FAM) 5'-labeled reporter sequence-specific primer (2 min at 95 C, 20 s at 68 C and 10 min at 72 C) and these products were digested with 5U of HpaI (New England Biolabs) for 2h at 37 C. The fragments were purified using Qiaquick PCR columns (Qiagen), analyzed on an ABI 3130xL genetic analyzer (Applied Biosystems) with peak positions identified by using a set of X-rhodamine (ROX)-labeled MapMarker1000 molecular weight standards (BioVentures). The raw capillary electrophoresis data was processed using Attagraph software (Attagene).

SMILES | outcome | AC50
CCCCCCC(=O)OCC | inactive | –
Cc1oc(-c2ccccc2)nc1CCOc1cccc2c1ccn2CCC(=O)O | inactive | –
NCCO | inactive | –
O=[N+]([O-])C(CO)(CO)CO | inactive | –
CCCCCC(=O)O | inactive | –
C[C@]12C=CC(=O)C=C1CC[C@@H]1[C@@H]2C(=O)C[C@@]2(C)[C@H]1CC[C@]2(O)C(=O)CO | inactive | –
OC[C@@H](O)[C@@H](O)[C@H](O)[C@H](O)CO | inactive | –
CC(=O)C(C)=CC1C(C)=CCCC1(C)C (stereo not given) | inactive | –
CC(C)(C)c1cc(O)c(C(C)(C)C)cc1O | – | 89.1 µM (active)
NC(=O)Cn1c(=O)cc(CCN2CCN(c3nccc4sccc34)CC2)c2ccc(F)cc21 | inactive | –
O=C(O)CCCCC(=O)O | inactive | –
c1cc(-c2ccncc2)ccn1 | inactive | –
COC(=O)c1ccc(O)cc1 | inactive | –
CCCCCCCCCCC | inactive | –
COCCOCCOC | inactive | –
Cc1ccccc1Cl | inactive | –
C1CCC(SSC2CCCCC2)CC1 | inactive | –
COc1ccc(C)cc1N | inactive | –
COc1cc(C=O)ccc1O | inactive | –
CC(CO)OC(C)CO (stereo not given) (tested in a mixture with another compound) | inactive | –

SMILES | outcome | AC50
Cc1cc(=O)[nH]c(=S)[nH]1 | inactive | –
CNCc1cc(F)ccc1Oc1ccc(Cl)c(Cl)c1 | inactive | –
Cc1ccc(N(C)C)cc1 | inactive | –
Cc1ccc(C)c(O)c1C | inactive | –
CCOc1ccc2c(c1)C(C)=CC(C)(C)N2 | inactive | –
COc1ccc2c(c1)c(CC(=O)O)c(C)n2C(=O)c1ccc(Cl)cc1 | inactive | –
COc1ccc(S(=O)(=O)N2C(=O)[C@@](c3ccccc3OC)(N3C[C@H](O)C[C@H]3C(=O)N(C)C)c3cc(Cl)ccc32)c(OC)c1 | inactive | –
Clc1cc(Cl)c(Cl)cc1Cl | inactive | –
COc1cc(-c2nc(NC(=O)c3cc4cc(C)cc(C)c4n3CC(=O)O)sc2CCC2CCCCC2)c(OC)cc1Cl | – | 4.79 µM (active)
CN1CCCC1=O | inactive | –
O=C(OCCCCCOC(=O)c1ccccc1)c1ccccc1 | inactive | –
CCCCCCCCCCCCCO | inactive | –
Cc1cc(NC(=O)C(=O)O)cc(C)c1Oc1ccc(O)c2c1CCC2 | inactive | –
CC(=O)OCCOCCOCCOC(C)=O | inactive | –
COc1cc(S(=O)(=O)O)c(C)cc1N=Nc1c(O)ccc2cc(S(=O)(=O)O)ccc12 | inactive | –
COc1cc(/C=C/C(=O)CC(=O)/C=C/c2ccc(O)c(OC)c2)ccc1O | inactive | –
CCc1c(C(=O)NN2CCCCC2)nn(-c2ccc(Cl)cc2Cl)c1-c1ccc(Br)cc1 | inactive | –
CCCCCCCCCCCCCCCC | inactive | –
O=c1c(O)c(-c2ccc(O)c(O)c2)oc2cc(O)cc(O)c12 | inactive | –
C=CCOC(=O)c1ccccc1C(=O)OCC=C | – | 26.4 µM (active)

Source: PubChem BioAssay (EPA / NIEHS)
